Records with an inconclusive call do not appear. Active and inactive are the calls of the source. Unless noted, calls follow the shape of the dose curve; as a rule, active = well fitted curve in the direction sought with a large enough effect in the repeat runs; inconclusive = weak or mixed curves; inactive = no such curve, though single readings can be large; an effect the other way counts as inactive or inconclusive.
Tests used:
[1] = qHTS assay to identify small molecule agonists of the TGF-beta/Smad signaling pathway - cell viability counter screen (AID 1346829); also: top concentration of the series differs between compounds; nearly all actives have a fitted effect of over 45% in size
Method in brief: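 SBE-bla HEK 293T cells plated overnight, compound exposure 5 hr at 37 C. Viability read in the same wells by CellTiter-Glo luminescence after 30 min at room temperature, following the beta-lactamase read.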

[2] = qHTS assay to identify small molecule agonists of the TGF-beta/Smad signaling pathway (AID 1346859; active = well fitted activation curve with a large enough effect in the signal ratio in the repeat runs, not every such curve was filed as active; the % refers to the signal ratio; also: series mostly up to about 77 µM)
Method in brief: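 Reporter line: HEK 293T with stably integrated SBE-controlled beta-lactamase. Compound exposure lasts 5 hr at 37 C and 5% CO2; substrate loading follows for 2 hr at room temperature, with emission read at 460 and 530 nm.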

[3] = biological target: Thyrotropin-releasing hormone receptor (Homo sapiens) (UniProt P34981); test: qHTS assay to identify small molecule antagonists of the thyrotropin-releasing hormone receptor (TRHR) signaling pathway (AID 1346877; active = well fitted inhibition curve with a large enough effect in the repeat runs, not every such curve was filed as active; also: series mostly up to about 51 µM)
Method in brief: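 Overnight-plated (18 h, 37 °C) HEK293 cells expressing TRHR were dye-loaded 2 h, treated with compound, then stimulated with TRH at 1 nM final. Fluorescence intensity was captured every second for 3 min.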

[4] = biological target: Thyrotropin-releasing hormone receptor (Homo sapiens) (UniProt P34981); test: qHTS assay to identify small molecule agonists of the thyrotropin-releasing hormone receptor (TRHR) signaling pathway (AID 1346891; calls by dose curve;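 also: HEK293 cells expressing TRHR with calcium dye readout; series mostly up to about 58 µM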)
Method in brief: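 Cells: TRHR-Hek293, seeded and incubated 18 h. Dye loading: 2 h at 37 °C. Compound added from DMSO stock by pin tool. Read-out: kinetic calcium fluorescence over 3 min.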

[5] = Human pregnane X receptor (PXR) small molecule agonists, qHTS cell viability counter screen (AID 1346977); also: nearly all actives have a fitted effect of over 50% in size
Method in brief: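 Cytotoxicity counter screen run in the same wells as the PXR luciferase assay, using PXR-Luc HepG2 cells in charcoal-stripped serum medium. Viability: CellTiter-Fluor fluorescence after 24hr compound treatment.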

[6] = Caspase-3/7 induction in HepG2 cells by small molecules, qHTS assay (AID 1346978); also: nearly all actives have a fitted effect of over 15% in size
Method in brief: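 Wild-type HepG2 cells, 2,000/well, settled 5 hr at 37 C and 5% CO2, then compound-treated for 17 hr; caspase-3/7 activity read by luminescent Caspase-Glo 3/7 after 30 min at room temperature.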

[7] = Caspase-3/7 induction in CHO-K1 cells by small molecules, qHTS cell viability counter screen (AID 1346979); also: nearly all actives have a fitted effect of over 35% in size
Method in brief: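 Cytotoxicity counter screen run in parallel with the caspase-3/7 assay: CHO-K1 cells, 16hr compound treatment at 37C, then CellTiter-Fluor for 1hr before fluorescence reading.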

[8] = Caspase-3/7 induction in CHO-K1 cells by small molecules, qHTS assay (AID 1346980); also: nearly all actives have a fitted effect of over 15% in size
Method in brief: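 Wild-type CHO-K1 cells exposed to compounds for 17hr at 37 C, 5% CO2. Caspase-3/7 activity then measured by Caspase-Glo 3/7 luminescence after 30min at room temperature.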

[9] = Caspase-3/7 induction in HepG2 cells by small molecules, qHTS cell viability counter screen (AID 1346981); also: series mostly up to about 92 µM; nearly all actives have a fitted effect of over 30% in size
Method in brief: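 Treatment of HepG2 cells with DMSO-delivered compounds ran 16 hr at 37 C following a 5-hr pre-incubation of 2,000 cells/well. CellTiter-Fluor fluorescence, read after 1 hr, served as the viability measure in a qHTS format.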

[10] = biological target: Nuclear receptor subfamily 1 group I member 2 (Homo sapiens) (UniProt O75469); test: Human pregnane X receptor (PXR) small molecule agonists, qHTS assay (AID 1346982); also: nearly all actives have a fitted effect of over 35% in size
Method in brief: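 Stable HepG2 line reporting PXR-mediated CYP3A4 expression via luciferase. Treatment: 24 hr with compounds in DMSO at 37 C. Detection: ONE-Glo luminescence.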

[11] = biological target: Cytochrome P450 2D6 (Homo sapiens) (UniProt P10635); test: Cytochrome P450 Family 2 Subfamily D Member 6 (CYP2D6) small molecule antagonists: luciferase reporter qHTS assay (AID 1671196); also: series mostly up to about 120 µM; nearly all actives have a fitted effect of over 50% in size
Method in brief: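 Chemicals tested for interference with CYP2D6 activity; proluciferin substrate, NADPH regeneration, 1 h at room temperature, luminescent detection.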

[12] = biological target: Cytochrome P450 2C19 (Homo sapiens) (UniProt P33261); test: Cytochrome P450 Family 2 Subfamily C Member 19 (CYP2C19) small molecule antagonists: luciferase reporter qHTS assay (AID 1671197); also: nearly all actives have a fitted effect of over 65% in size; also: potency is read from the fitted curve at half-maximal effect; as to activity change, negative = inhibition: series mostly up to about 120 µM
Method in brief: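 P450-Glo CYP2C19 system: enzyme-substrate mix with compound 10 min at room temperature, then NADPH regeneration solution, 1 h at 37C. Proluciferin-to-luciferin conversion detected by luminescence after 20 min with detection reagent; ketoconazole as positive control.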

[13] = biological target: Cytochrome P450 2C9 (Homo sapiens) (UniProt P11712); test: Cytochrome P450 Family 2 Subfamily C Member 9 (CYP2C9) small molecule antagonists: luciferase reporter qHTS assay (AID 1671198); also: series mostly up to about 120 µM; nearly all actives have a fitted effect of over 50% in size
Method in brief: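 P450-Glo proluciferin substrate with CYP2C9 enzyme; 10 min RT preincubation, then NADPH regeneration 1 h at 37C; luciferin detection reagent 20 min RT, luminescence in relative luminescence units.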

[14] = biological target: Cytochrome P450 1A2 (Homo sapiens) (UniProt P05177); test: Cytochrome P450 Family 1 Subfamily A Member 2 (CYP1A2) small molecule antagonists: luciferase reporter qHTS assay (AID 1671199); also: nearly all actives have a fitted effect of over 50% in size; also: potency is read from the fitted curve at half-maximal effect; as to activity change, negative = inhibition: series mostly up to about 120 µM
Method in brief: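 Read-out is luminescence from luciferin detection reagent (20 min) proportional to CYP1A2 activity; compounds in DMSO preincubated 10 min with enzyme and proluciferin substrate, then NADPH regeneration solution, 1 h, room temperature.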

[15] = biological target: Voltage-gated inwardly rectifying potassium channel KCNH2 (Homo sapiens) (UniProt Q12809); test: Human Ether-a-go-go-Related Gene (hERG) channel small molecule antagonists: fluorescence cell-based qHTS assay (AID 1671200)
Method in brief: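 Fluorescence at 540 nm emission (480 nm excitation) was recorded kinetically for 2 min at 1-second intervals once the thallium-containing stimulus reached cells previously loaded with FluxOR II dye.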

[16] = biological target: Cytochrome P450 3A4 (Homo sapiens) (UniProt P08684); test: Cytochrome P450 Family 3 Subfamily A Member 4 (CYP3A4) small molecule antagonists: luciferase reporter qHTS assay (AID 1671201)
Method in brief: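 qHTS, 1536-well. CYP3A4 + proluciferin substrate, cpd 10 min RT → NADPH regen 1 h RT → detection reagent 20 min → luminescence (RLU). Ketoconazole positive control.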

[17] = biological target: Nuclear receptor subfamily 1 group I member 2 (Homo sapiens) (UniProt O75469); test: CYP3A4 induction through human pregnane X receptor (PXR) by small molecules, qHTS assay (AID 1346984); also: nearly all actives have a fitted effect of over 40% in size
Method in brief: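 After 24 h at 37C with compound, DPX-2 cells (HepG2, co-transfected PXR response element and CYP3A4 promoter-luciferase) got 3uM final P450-Glo Luciferin-IPA for 3 h; One-Glo luminescence followed.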

[18] = biological target: Nuclear receptor subfamily 1 group I member 2 (Homo sapiens) (UniProt O75469); test: Human pregnane X receptor (PXR) activation by small molecules, qHTS assay (AID 1346985); also: nearly all actives have a fitted effect of over 40% in size
Method in brief: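 DPX-2 cells (HepG2 co-transfected with a PXR response element and a CYP3A4-promoter luciferase construct) were seeded at 2,000 per well, rested 5 hr at 37C, then exposed to DMSO-dissolved compounds for 24 hr. Activation was read as luciferase luminescence.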
% is scaled to controls: 0 for no effect and ±100 for the full control effect.

Thyrotropin-releasing hormone receptor (Homo sapiens), sequence (P34981 whole entry, looked up): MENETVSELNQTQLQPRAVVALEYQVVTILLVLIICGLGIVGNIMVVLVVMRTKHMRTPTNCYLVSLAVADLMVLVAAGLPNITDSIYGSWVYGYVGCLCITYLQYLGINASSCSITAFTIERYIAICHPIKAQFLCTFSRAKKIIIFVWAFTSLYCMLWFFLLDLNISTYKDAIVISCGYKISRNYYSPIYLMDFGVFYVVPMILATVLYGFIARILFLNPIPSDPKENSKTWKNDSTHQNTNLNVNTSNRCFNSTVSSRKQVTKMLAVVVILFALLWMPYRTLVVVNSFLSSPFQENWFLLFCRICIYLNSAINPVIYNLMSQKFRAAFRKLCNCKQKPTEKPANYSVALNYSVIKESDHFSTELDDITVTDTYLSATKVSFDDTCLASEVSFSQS
Cytochrome P450 3A4 (Homo sapiens), sequence (P08684 whole entry, looked up): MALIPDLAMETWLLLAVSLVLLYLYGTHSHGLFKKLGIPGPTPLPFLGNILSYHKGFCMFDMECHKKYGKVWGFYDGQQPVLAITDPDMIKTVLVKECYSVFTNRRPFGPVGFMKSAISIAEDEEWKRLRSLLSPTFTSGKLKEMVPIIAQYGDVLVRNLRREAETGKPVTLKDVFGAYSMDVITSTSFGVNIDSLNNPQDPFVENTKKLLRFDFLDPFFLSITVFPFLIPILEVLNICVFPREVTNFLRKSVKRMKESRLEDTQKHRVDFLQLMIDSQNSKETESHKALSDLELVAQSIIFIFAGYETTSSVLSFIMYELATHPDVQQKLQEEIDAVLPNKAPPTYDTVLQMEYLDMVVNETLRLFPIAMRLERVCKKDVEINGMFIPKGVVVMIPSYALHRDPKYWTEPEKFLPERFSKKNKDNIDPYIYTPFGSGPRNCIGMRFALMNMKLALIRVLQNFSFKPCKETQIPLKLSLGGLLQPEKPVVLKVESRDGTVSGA
Nuclear receptor subfamily 1 group I member 2 (Homo sapiens), sequence (O75469 whole entry, looked up): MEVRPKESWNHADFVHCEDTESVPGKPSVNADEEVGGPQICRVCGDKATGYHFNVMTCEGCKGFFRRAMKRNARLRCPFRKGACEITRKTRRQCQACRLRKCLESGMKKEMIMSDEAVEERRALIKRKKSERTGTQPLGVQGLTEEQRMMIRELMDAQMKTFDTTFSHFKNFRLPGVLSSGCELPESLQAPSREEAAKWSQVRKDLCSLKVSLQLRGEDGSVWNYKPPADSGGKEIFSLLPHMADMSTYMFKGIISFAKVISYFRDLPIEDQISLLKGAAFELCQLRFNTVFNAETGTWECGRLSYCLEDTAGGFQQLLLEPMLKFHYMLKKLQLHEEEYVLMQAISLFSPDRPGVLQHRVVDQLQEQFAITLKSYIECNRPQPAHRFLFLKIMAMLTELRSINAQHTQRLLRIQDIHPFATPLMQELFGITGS
Cytochrome P450 2C19 (Homo sapiens), sequence (P33261 whole entry, looked up): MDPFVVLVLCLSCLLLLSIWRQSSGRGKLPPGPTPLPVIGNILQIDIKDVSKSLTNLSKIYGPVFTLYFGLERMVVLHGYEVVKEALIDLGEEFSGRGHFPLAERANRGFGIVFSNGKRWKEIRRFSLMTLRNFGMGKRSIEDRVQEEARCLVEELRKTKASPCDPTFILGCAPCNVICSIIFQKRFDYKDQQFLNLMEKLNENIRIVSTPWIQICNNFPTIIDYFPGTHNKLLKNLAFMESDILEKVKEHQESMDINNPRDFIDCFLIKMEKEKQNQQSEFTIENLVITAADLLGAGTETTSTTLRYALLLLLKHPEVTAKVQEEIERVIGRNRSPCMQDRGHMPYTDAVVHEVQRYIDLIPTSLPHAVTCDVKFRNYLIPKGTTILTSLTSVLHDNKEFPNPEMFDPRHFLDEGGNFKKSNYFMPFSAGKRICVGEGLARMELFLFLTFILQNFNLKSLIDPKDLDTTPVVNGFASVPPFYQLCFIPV
Cytochrome P450 1A2 (Homo sapiens), sequence (P05177 whole entry, looked up): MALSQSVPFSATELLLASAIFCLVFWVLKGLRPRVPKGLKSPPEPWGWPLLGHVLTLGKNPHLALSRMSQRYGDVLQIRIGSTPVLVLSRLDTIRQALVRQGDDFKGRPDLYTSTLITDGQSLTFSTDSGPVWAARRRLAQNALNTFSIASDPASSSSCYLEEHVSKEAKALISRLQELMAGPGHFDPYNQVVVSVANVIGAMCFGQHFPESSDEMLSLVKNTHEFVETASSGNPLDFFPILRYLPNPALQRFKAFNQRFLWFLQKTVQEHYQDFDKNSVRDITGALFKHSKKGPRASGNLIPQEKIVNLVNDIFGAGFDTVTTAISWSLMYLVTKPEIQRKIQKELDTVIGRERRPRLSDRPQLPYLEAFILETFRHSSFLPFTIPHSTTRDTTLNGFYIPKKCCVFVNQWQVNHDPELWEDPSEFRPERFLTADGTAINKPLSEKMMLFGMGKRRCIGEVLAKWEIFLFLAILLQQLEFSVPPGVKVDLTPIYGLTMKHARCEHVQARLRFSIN
Voltage-gated inwardly rectifying potassium channel KCNH2 (Homo sapiens), sequence (Q12809 whole entry, looked up): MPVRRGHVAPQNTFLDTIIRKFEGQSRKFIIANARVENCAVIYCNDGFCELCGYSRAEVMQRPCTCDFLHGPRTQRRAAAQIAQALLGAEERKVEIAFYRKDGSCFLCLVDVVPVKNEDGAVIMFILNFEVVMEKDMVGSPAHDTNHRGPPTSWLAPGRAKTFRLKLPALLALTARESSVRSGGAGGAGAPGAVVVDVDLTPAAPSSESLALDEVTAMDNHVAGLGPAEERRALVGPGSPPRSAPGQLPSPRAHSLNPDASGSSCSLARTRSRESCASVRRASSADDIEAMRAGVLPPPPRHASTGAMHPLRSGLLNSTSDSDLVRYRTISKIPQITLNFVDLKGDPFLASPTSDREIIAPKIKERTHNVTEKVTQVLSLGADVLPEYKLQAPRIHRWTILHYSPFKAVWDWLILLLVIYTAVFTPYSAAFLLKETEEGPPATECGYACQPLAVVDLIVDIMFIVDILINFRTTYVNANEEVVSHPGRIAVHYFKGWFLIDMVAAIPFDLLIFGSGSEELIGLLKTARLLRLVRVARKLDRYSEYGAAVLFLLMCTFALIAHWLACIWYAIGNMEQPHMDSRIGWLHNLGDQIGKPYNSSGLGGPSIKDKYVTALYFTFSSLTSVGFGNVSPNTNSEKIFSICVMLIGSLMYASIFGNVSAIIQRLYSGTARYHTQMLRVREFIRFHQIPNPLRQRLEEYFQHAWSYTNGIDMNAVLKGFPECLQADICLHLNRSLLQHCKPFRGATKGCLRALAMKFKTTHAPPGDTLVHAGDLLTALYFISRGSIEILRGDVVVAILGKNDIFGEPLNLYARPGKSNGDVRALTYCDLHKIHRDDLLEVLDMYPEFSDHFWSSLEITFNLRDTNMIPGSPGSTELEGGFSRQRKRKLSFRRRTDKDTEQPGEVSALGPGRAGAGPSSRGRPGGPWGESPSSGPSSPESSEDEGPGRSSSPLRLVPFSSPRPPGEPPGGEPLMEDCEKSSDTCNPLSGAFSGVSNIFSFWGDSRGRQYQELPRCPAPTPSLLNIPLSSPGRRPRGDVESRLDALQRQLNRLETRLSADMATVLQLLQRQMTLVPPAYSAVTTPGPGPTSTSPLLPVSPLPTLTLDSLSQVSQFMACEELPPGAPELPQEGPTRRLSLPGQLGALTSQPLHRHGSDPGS
Cytochrome P450 2C9 (Homo sapiens), sequence (P11712 whole entry, looked up): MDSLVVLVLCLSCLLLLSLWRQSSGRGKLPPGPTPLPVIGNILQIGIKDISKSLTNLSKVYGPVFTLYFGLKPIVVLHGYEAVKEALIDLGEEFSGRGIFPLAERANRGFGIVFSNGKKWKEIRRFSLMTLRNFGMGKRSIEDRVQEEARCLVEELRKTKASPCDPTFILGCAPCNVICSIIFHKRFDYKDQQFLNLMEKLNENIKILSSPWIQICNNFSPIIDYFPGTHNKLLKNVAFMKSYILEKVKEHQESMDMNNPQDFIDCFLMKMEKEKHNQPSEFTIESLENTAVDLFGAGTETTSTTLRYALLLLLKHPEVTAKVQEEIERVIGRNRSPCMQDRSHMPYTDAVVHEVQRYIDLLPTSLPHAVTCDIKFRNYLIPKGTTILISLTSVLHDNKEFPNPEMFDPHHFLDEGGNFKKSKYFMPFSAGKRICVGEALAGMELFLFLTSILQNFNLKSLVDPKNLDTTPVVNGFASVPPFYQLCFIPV
Cytochrome P450 2D6 (Homo sapiens), sequence (P10635 whole entry, looked up): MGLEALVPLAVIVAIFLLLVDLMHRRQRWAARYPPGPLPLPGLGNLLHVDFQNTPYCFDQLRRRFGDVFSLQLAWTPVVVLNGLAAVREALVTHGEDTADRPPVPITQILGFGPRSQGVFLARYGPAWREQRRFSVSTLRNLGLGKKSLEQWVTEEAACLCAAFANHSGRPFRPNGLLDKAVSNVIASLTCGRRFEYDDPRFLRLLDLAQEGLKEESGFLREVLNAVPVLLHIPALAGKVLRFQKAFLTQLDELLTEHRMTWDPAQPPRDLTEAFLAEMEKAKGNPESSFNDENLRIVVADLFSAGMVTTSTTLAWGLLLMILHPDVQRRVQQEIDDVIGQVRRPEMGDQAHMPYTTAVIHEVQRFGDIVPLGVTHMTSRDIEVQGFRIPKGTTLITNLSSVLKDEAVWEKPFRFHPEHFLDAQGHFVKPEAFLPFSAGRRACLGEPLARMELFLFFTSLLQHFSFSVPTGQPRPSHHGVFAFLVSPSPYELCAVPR

CC1(C)C(=O)C(C)(C)C1=O
inactive: outcome [1] | outcome [2] | outcome [3] | Potency [4] | outcome [5] | outcome [6] | Potency [7] | outcome [8] | outcome [9] | Potency [10] | Potency [11] | Potency [12] | Potency [13] | Potency [14] | Potency [15] | Potency [16]

CCCC(=O)CC
inactive: outcome [1] | outcome [2] | outcome [3] | Potency [4] | outcome [5] | outcome [6] | Potency [7] | outcome [8] | outcome [9] | Potency [10] | Potency [11] | Potency [13] | Potency [15] | Potency [16]
active: Potency [12] 41.2 µM | Potency [14] 20.6 µM

CC(=O)SC[C@@H](C)C(=O)N1CCC[C@H]1C(=O)N[C@@H](Cc1ccccc1)C(=O)O
inactive: outcome [1] | outcome [2] | outcome [3] | Potency [4] | outcome [5] | outcome [6] | Potency [7] | outcome [8] | outcome [9] | Potency [10] | Potency [11] | Potency [12] | Potency [13] | Potency [14] | Potency [15] | Potency [16]

CCCCCCCCOCCC#N
inactive: outcome [1] | outcome [2] | outcome [3] | Potency [4] | outcome [5] | outcome [6] | Potency [7] | outcome [8] | outcome [9] | Potency [10] | Potency [11] | Potency [12] | Potency [13] | Potency [14] | Potency [15] | Potency [16]

O=C1c2ccccc2C(=O)N1CO
inactive: outcome [1] | outcome [2] | outcome [3] | Potency [4] | outcome [5] | outcome [6] | Potency [7] | outcome [8] | outcome [9] | Potency [10] | Potency [11] | Potency [12] | Potency [13] | Potency [15] | Potency [16]

CC1(C)CC(N)CC(C)(C)N1
inactive: outcome [1] | outcome [2] | outcome [3] | Potency [4] | outcome [5] | outcome [6] | Potency [7] | outcome [8] | outcome [9] | Potency [10] | Potency [11] | Potency [12] | Potency [13] | Potency [14] | Potency [15] | Potency [16]

NC[C@H]1O[C@H](O[C@H]2[C@H](O)[C@@H](O[C@H]3O[C@H](CO)[C@@H](O)[C@H](N)[C@H]3O)[C@H](N)C[C@@H]2N)[C@H](N)[C@@H](O)[C@@H]1O
inactive: activity change, negative = cytotoxicity [1] -5.22% [at 15.8 µM] | activation [2] 3.2% [at 15.8 µM] | activity, negative = inhibition [3] -3.11% [at 10.5 µM] | activation [4] -0.0664% [at 11.8 µM] | activity change, negative = cytotoxicity [5] 11% [at 19 µM] | caspase activation [6] -1.91% [at 19 µM] | activity change, negative = cytotoxicity [7] 1.7% [at 19 µM] | caspase-3/7 activation [8] -0.57% [at 19 µM] | activity change, negative = cytotoxicity [9] 0.336% [at 19 µM] | activation [10] -6.93% [at 19 µM] | activity change, negative = inhibition [11] 0.727% [at 23.6 µM] | activity change, negative = inhibition [12] 39.5% [at 23.6 µM] | activity change, negative = inhibition [13] 16.5% [at 23.6 µM] | activity change, negative = inhibition [15] 1.37% [at 15.8 µM] | activity change, negative = inhibition [16] 6.04% [at 23.6 µM]

CCCCCCCCS(=O)(=O)O
inactive: outcome [1] | outcome [2] | outcome [3] | Potency [4] | outcome [5] | outcome [6] | Potency [7] | outcome [8] | outcome [9] | Potency [10] | Potency [11] | Potency [12] | Potency [14] | Potency [15] | Potency [16]

COc1cc(OC)cc(OC)c1
active: Potency [14] 17.4 µM
inactive: outcome [1] | outcome [2] | outcome [3] | Potency [4] | outcome [5] | outcome [6] | Potency [7] | outcome [8] | outcome [9] | Potency [10] | outcome [17] | outcome [18] | Potency [11] | Potency [12] | Potency [13] | Potency [15] | Potency [16]

NCC1CCC(C(=O)Oc2ccc(CCC(=O)O)cc2)CC1 (centres undefined)
inactive: outcome [1] | outcome [2] | outcome [3] | Potency [4] | outcome [5] | outcome [6] | Potency [7] | outcome [8] | outcome [9] | Potency [10] | outcome [17] | outcome [18] | Potency [11] | Potency [12] | Potency [13] | Potency [14] | Potency [15] | Potency [16]

N=C(N)N
inactive: outcome [1] | outcome [2] | outcome [3] | Potency [4] | outcome [5] | outcome [6] | Potency [7] | outcome [8] | outcome [9] | Potency [10] | Potency [11] | Potency [12] | Potency [14] | Potency [15] | Potency [16]

CCCCC(O)/C=C(C)/C=C/C=C/C(=O)N1CCCC1=O (centres undefined)
inactive: outcome [1] | outcome [2] | outcome [3] | Potency [4] | outcome [5] | outcome [6] | Potency [7] | outcome [8] | outcome [9] | Potency [10] | Potency [11] | Potency [12] | Potency [13] | Potency [14] | Potency [15]

CCCCN1C(=O)c2ccccc2C1=O
active: Potency [12] 20.7 µM | Potency [14] 2.61 µM
inactive: outcome [1] | outcome [2] | outcome [3] | Potency [4] | outcome [5] | outcome [6] | Potency [7] | outcome [8] | outcome [9] | Potency [10] | Potency [11] | Potency [15] | Potency [16]

Cc1ccc(NC(N)=O)cc1
active: Potency [14] 40.2 µM
inactive: outcome [1] | outcome [2] | outcome [3] | Potency [4] | outcome [5] | outcome [6] | Potency [7] | outcome [8] | outcome [9] | Potency [10] | Potency [11] | Potency [12] | Potency [13] | Potency [15] | Potency [16]

CC(C)(C)C(=O)NCCCC(=O)O
inactive: outcome [1] | outcome [2] | outcome [3] | Potency [4] | outcome [5] | outcome [6] | Potency [7] | outcome [8] | outcome [9] | Potency [10] | outcome [17] | outcome [18] | Potency [11] | Potency [12] | Potency [14] | Potency [15] | Potency [16]

N=C(N)S(=O)O
inactive: outcome [1] | outcome [2] | outcome [3] | Potency [4] | outcome [5] | outcome [6] | Potency [7] | outcome [8] | outcome [9] | Potency [10] | Potency [11] | Potency [12] | Potency [14] | Potency [15] | Potency [16]

Source: PubChem BioAssay (Tox21)
